# Screening data deposited in PubChem BioAssay by National Center for Advancing Translational Sciences (NCATS).
# This is a sample that favours compounds with a hit; in the whole collection about 1.3% have one here.
# AMA1-RON2 inh: qHTS for Inhibitors of AMA1-RON; Towards Development of Antimalarial Drug Lead: Primary Screen; Plasmodium falciparum AMA1 (3D7) - RON2 peptide interaction; AlphaScreen AMA1-biotinylated RON2 peptide binding; Potency, µM (doses to about 58.2 µM), for inactives: top-dose activity change, negative = inhibition, usual class: inhibitors; actives 0.2% (n = 360,000);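 note: potency is the fitted concentration of half-maximal effect; 0% = vehicle wells and -100% = peptide control; nearly all actives have a fitted effect of over 45% in size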
#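 AMA1 (3D7) with his tag at 25 nM final met compounds first, then biotinylated RON2 peptide at 25 nM; detection used donor plus acceptor beads, 10 µg/mL apiece, read by AlphaScreen after 30 min at room temperature.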
# Vaccinia Venus: qHTS for Stage-Specific Inhibitors of Vaccinia Orthopoxvirus: Venus Reporter Primary qHTS; Vaccinia virus Venus reporter expression, fluorescence; Potency, µM (top dose mostly 36.5 µM), for inactives: at the top dose activity change, negative = inhibition, usual class: inhibitors; actives 0.46% (n = 330,000); calls by dose curve; tested in A549 cells; note: potency is the fitted concentration of half-maximal effect; % is set by controls: 0 for no effect and ±100 for the full control effect; nearly all actives have a fitted effect of over 30% in size
# AmpC detergent: qHTS Inhibitors of AmpC Beta-Lactamase (assay with detergent); AmpC hydrolysis of nitrocefin, absorbance 480 nm, 0.01% Triton; AID 485294, 2010; Potency, µM (series often up to 114 µM), inactives show at the top dose activity change, negative = inhibition, usual class: inhibitors; actives 0.041% (n = 370,000);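 note: potency is the fitted concentration of half-maximal effect; 0% = no-compound wells and -100% = no-enzyme wells; nearly all actives have a fitted effect of over 25% in size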
# Target sequence (P00811 whole entry, looked up): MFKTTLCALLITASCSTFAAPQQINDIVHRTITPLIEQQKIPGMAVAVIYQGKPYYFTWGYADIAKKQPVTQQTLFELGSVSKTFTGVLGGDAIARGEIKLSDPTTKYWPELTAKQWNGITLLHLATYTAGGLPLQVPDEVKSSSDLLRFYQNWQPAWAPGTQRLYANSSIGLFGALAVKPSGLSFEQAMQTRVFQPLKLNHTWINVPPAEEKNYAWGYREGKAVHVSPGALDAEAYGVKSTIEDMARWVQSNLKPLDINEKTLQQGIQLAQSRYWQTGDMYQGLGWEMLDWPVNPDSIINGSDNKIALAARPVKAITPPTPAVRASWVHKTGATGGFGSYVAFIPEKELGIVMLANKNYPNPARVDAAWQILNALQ
#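 AmpC (5.3 nM in the dispensed reagent) in 20 mM phosphate pH 7.0 with 0.01% (detergent screen) or 0.0001% Triton X-100 was preincubated with compounds for 15 min at room temperature. Nitrocefin was then added from an 800 uM solution, and hydrolysis was followed at 480 nm.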
# SARS PLpro yeast-1: qHTS of Yeast-based Assay for SARS-CoV PLP; S. cerevisiae expressing SARS-CoV PLpro, growth rescue; Potency, µM (series often up to 32.9 µM), for inactives: at the highest dose activity, positive = growth rescue, usual class: activators; actives 0.19% (n = 330,000); AID 485353, 2010; calls by dose curve; note: potency is the fitted concentration of half-maximal effect; 0% is about no effect; nearly all actives have a fitted effect of over 55% in size
# Vaccinia mCherry: qHTS for Stage-Specific Inhibitors of Vaccinia Orthopoxvirus: mCherry Reporter Primary qHTS; Vaccinia virus mCherry reporter infection, fluorescence; Potency, µM (series often up to 36.5 µM), inactives show at the highest dose activity change, negative = inhibition, hits mostly inhibitors; actives 0.63% (n = 310,000); calls by dose curve; tested in A549 cells; note: potency is the fitted concentration of half-maximal effect; % is set by controls: 0 for no effect and ±100 for the full control effect; nearly all actives have a fitted effect of over 35% in size
# AmpC inh no detg: qHTS Inhibitors of AmpC Beta-Lactamase (assay without detergent); P00811; AmpC nitrocefin hydrolysis, absorbance 480 nm, 0.0001% Triton; Potency, µM (series often up to 57.1 µM), for inactives: at the top dose activity change, negative = inhibition, actives largely listed as inhibitors; actives 0.52% (n = 330,000);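 note: potency is the fitted concentration of half-maximal effect; plate controls were no compound for no effect and no enzyme for full effect; nearly all actives have a fitted effect of over 20% in size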
#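 AmpC (5.3 nM in the dispensed reagent) in 20 mM phosphate pH 7.0 with 0.01% (detergent screen) or 0.0001% Triton X-100 was preincubated with compounds for 15 min at room temperature. Nitrocefin was then added from an 800 uM solution, and hydrolysis was followed at 480 nm.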
# SARS PLpro yeast-2: qHTS of Yeast-based Assay for SARS-CoV PLP: Hit Validation. shares compounds with SARS PLpro yeast-1. yeast expressing SARS-CoV PLpro, growth phenotype rescue. calls only. actives 19% (n = 1,000). AID 652038, 2013; call rule not given here
# The depositor's hits bear a star; i = inactive; ? = inconclusive; / = not tested or not shown; + = active, no number; [ ] = remark or other dose. Unless noted, calls come from the whole dose curve; as a rule, active = well fitted curve in the direction sought with a large enough effect; inconclusive = small, poorly fitted or top-dose-only effect, or another doubt; inactive = no such curve, though single readings can be large; an effect the other way counts as inactive or inconclusive.
SMILES,AMA1-RON2 inh,Vaccinia Venus,AmpC detergent,SARS PLpro yeast-1,Vaccinia mCherry,AmpC inh no detg,SARS PLpro yeast-2
COc1ccc(-c2nn(-c3ccccc3)cc2/C=N/NC(=S)NC(C)C)cc1OC,-2%,-22%,-12%,7.1µM*,-5%,-31%,+
Cc1cccc(C)c1NC(=O)COC(=O)C1C2CC3OC(=O)C1C3C2 (stereo not given),0%,-3%,-6%,11µM*,-1%,-11%,i
Cc1cc(N(C)C)cc(C)c1/C=C/c1cc[n+](C)c2ccccc12,/,-23%,/,/,-27%,/,/
CN(C)c1cc2c3ccccc3ccc2c2ccccc12,/,-6%,/,/,-13%,/,/
CNC(=O)N(C1=NCCCCC1)c1ccc(Br)cc1,16%,-5%,-6%,/,-14%,-22%,i
CN(C)c1cccc(C(=O)N/N=C/c2ccsc2)c1,0%,-8%,-9%,20µM*,-1%,-28%,i
COC(=O)[C@@H]1CCCN1C(=O)c1c(OC)cc(=O)n2c1CCN(Cc1ccc(C)o1)CC2,/,-14%,/,/,-18%,/,/
c1cc2c(cc1[C@H]1OC[C@H]3[C@@H]1CO[C@H]3c1ccc3c(c1)OCO3)OCO2,8%,-14%,/,?,-4%,-21%,i
Cc1ccc2c(c1)c(=O)c(Br)c(C)n2Cc1ccccc1,18%,-7%,-4%,?,-13%,23%,i
Cc1cccc(C)c1NC(=S)NN1CCN(C)CC1,9%,-12%,0%,?,-22%,-18%,+
CCCCCCC[n+]1ccc(/C=C/c2c[nH]c3ccccc23)c2ccccc21,/,i,/,/,i,/,/
COc1ccccc1NS(=O)(=O)c1ccc(NC(=O)N2CCCCC2)cc1,-3%,0%,-3%,-5%,-12%,-19%,/
Cc1ccc(SC(C)C(=O)Nc2c(C)n(C)n(-c3ccccc3)c2=O)cc1 (stereo not given),3%,/,3%,?,/,-7%,+
COc1cccc(NC(=O)CSc2nc3ccc(NC(=O)c4ccco4)cc3s2)c1,/,-3%,21%,/,-9%,/,/
CCOC(=O)c1[nH]cnc1C(=O)N1CCN(C(=O)OC(C)(C)C)CC1,6%,-17%,0%,?,-22%,-11%,?
Cc1ccc(C(=O)N/C(=C/c2ccco2)C(=O)OCN2C(=O)c3ccccc3C2=O)cc1,-2%,-13%,-11%,?,i,-38%,/
C/C(=C\C(=O)c1ccc(C)o1)Nc1ccc2c(c1)OCO2,-3%,/,-9%,?,/,-14%,i
COc1cc(-c2nc(C)cnc2C)cc2c1OCCN(C(=O)Cc1cc(OC)c(OC)c(OC)c1)C2,/,10%,/,/,-9%,/,/
CN(C)c1ccc(/C=N/N(CCC(=O)NC(C)(C)C)C2=NS(=O)(=O)c3ccccc32)cc1,10%,6%,-3%,0%,-22%,4%,/
CCCCCCC(=O)Nc1nc(C)c(-c2csc(Nc3cc(OC)ccc3OC)n2)s1,9%,?,0%,?,?,-40%,i
COc1ccc(OC)c(S(=O)(=O)CC(=O)c2cc3ccc(OC)cc3oc2=O)c1,5%,/,-4%,1%,/,-47%,/
CCOC(=O)c1cc2c(=O)n3ccccc3nc2n(Cc2ccco2)c1=NC(=O)c1ccc(C(C)(C)C)cc1,/,-23%,5%,/,-29%,/,/
COCc1cc(C2C(C(=O)c3ccco3)=C(O)C(=O)N2CCOCCO)ccc1O (stereo not given),-3%,-7%,?,2.8µM*,/,-10%,i
